Compounds with a hit are over-represented: about 9.2% of the library has one in this group of screens.
HttQ103 aggreg: qHTS Multiplex Assay to Identify Dual Action Probes in a Cell Model of Huntington: Aggregate Formation (GFP); 1.1% of 220,000 active; Potency, µM (titrated, usually from 46.1 µM), hits mostly inhibitors; PC12 HttQ103-GFP aggregates, Acumen cytometry, 40 h; active means well fitted curve in the direction sought with a large enough effect; inconclusive means small, poorly fitted or top-dose-only effect, or another doubt; inactive means no such curve, though single readings can be large; an effect the other way counts as inactive or inconclusive; further: nearly all actives have a fitted effect of over 60% in size
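PC12 cells stably carrying ecdysone-inducible HTT exon 1 Q103–GFP were induced with tebufenozide (100 nM final) and treated with library compounds in titration. GFP aggregates in lysates were counted by laser scanning cytometry.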
HPGD inh: qHTS Assay for Inhibitors of HPGD (15-Hydroxyprostaglandin Dehydrogenase); 4.3% of 150,000 active; 15-hydroxyprostaglandin dehydrogenase [NAD(+)] (Homo sapiens), P15428; Potency, µM, most hits filed as inhibitors; purified HPGD, NADH fluorescence kinetic, PGE2 substrate; AID 894, 2007
Target sequence (P15428 whole entry, looked up): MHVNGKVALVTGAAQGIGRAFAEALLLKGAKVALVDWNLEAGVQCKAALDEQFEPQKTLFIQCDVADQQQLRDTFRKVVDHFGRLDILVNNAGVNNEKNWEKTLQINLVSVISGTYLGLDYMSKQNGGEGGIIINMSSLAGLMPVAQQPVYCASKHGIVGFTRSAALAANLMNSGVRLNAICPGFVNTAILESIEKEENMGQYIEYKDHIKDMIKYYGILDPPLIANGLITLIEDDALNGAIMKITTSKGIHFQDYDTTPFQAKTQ
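20 nM HPGD preincubated 15 min at room temperature with compound in 50 mM Tris-HCl pH 8, 0.01% Tween 20. Started with 1 mM NAD+ and 30 uM prostaglandin E2; NADH fluorescence (360/450 nm) read 5 times over 30-s intervals, last minus first.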
JMJD2E inh: qHTS Assay for Inhibitors of Human Jumonji Domain Containing 2E (JMJD2E); Lysine-specific demethylase 4E (Homo sapiens), B2RXH2; JMJD2E catalytic domain, FDH-coupled NADH fluorescence (FDH is formaldehyde dehydrogenase); Potency, µM (series often up to 57.1 µM), actives largely listed as inhibitors; 1.6% of 230,000 active; further: nearly all actives have a fitted effect of over 50% in size
HTT cytoprotect: qHTS Multiplex Assay to Identify Dual Action Probes in a Cell Model of Huntington: Cytoprotection (ATP); 0.14% of 230,000 active; PC12 HTT-Q103 induced, cytoprotection, ATP luminescence, 40 h; Potency, µM (doses to about 56.4 µM), actives largely listed as activators; active means well fitted curve in the direction sought with a large enough effect; inconclusive means small, poorly fitted or top-dose-only effect, or another doubt; inactive means no such curve, though single readings can be large; an effect the other way counts as inactive or inconclusive; further: nearly all actives have a fitted effect of over 45% in size
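ATP quantification (ATPlite) reports survival of PC12 cells in which tebufenozide, 100 nM final, switches on Htt exon 1 with 103 glutamines linked to GFP; compounds are titrated.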
LMNA splice mod: qHTS Assay for Modulators of Lamin A Splicing. HeLa LMNA splicing GFP/RFP minigene ratio, 48 h. 0.01% of 200,000 active. Potency, µM (top dose mostly 46.1 µM), most hits filed as inhibitors; active means well fitted inhibition curve with a large enough effect in the signal ratio, with a control signal flat, not every such curve was filed as active; inconclusive means small, poorly fitted or top-dose-only effect, or effect the other way, or a change in a side signal; the % refers to the signal ratio
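S3 HeLa stable clones carrying a lamin A-EGFP splicing minigene plus DsRed2 were seeded at 600 cells/well in Opti-MEM with 2% FBS, pin-dosed and incubated 48 h at 37°C. Acumen cytometry (488 nm) gave the GFP/RFP total-intensity ratio.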
ALDH1A1 block: qHTS Assay for Inhibitors of Aldehyde Dehydrogenase 1 (ALDH1A1); 7.3% of 220,000 active; Aldehyde dehydrogenase 1A1 (Homo sapiens), P00352; Potency, µM (doses to about 75.3 µM), actives largely listed as inhibitors; Purified ALDH1A1, NADH fluorescence, propionaldehyde substrate
Target sequence (P00352 whole entry, looked up): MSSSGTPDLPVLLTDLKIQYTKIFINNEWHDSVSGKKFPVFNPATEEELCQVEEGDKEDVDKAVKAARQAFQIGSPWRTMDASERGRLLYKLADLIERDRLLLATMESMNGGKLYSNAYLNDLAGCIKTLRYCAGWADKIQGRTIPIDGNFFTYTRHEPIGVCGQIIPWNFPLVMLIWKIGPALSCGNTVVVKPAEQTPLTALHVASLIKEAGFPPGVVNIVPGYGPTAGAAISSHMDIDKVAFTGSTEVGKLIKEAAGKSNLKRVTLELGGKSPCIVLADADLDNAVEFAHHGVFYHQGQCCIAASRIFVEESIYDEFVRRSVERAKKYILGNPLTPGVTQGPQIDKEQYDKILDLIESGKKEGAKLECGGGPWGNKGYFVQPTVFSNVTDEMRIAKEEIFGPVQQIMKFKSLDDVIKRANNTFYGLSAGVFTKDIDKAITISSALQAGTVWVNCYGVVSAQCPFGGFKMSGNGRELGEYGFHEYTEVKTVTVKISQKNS
Hits are given with their value; - = inactive; ? = inconclusive; . = no result given; [ ] = dose if it differs, or a comment. Unless noted, the call rests on the fitted dose curve; in most records, active means well fitted inhibition curve with a large enough effect (not every such curve was filed as active); inconclusive means small, poorly fitted or top-dose-only effect, or another doubt; inactive means no such curve, though single readings can be large or run the other way.

SMILES	HttQ103 aggreg	HPGD inh	JMJD2E inh	HTT cytoprotect	LMNA splice mod	ALDH1A1 block
CC(=O)Nc1cccc(-c2nnc(SCC(=O)n3c4c(c5ccccc53)CCCC4)n2C)c1	-	-	-	-	-	22µM
O=C1C=CC2=C3c4cc(O)c(O)cc4C[C@@]3(O)COC2=C1	.	11µM	16µM	?	.	-
CS(C)(=O)=O	.	-	?	-	.	-
CCOC(=O)C1(CC2CCCCO2)CCN(S(=O)(=O)c2cc(C)cs2)CC1 (centres undefined)	-[9.22 µM]	.	-	-[10 µM]	.	10µM
CNC(=S)N/N=C(\C)c1cccc([N+](=O)[O-])c1	-	-	-	-[1.9 µM]	-	13µM
Cc1nnc2c3ccccc3c(-c3cccs3)nn12	-	.	-	-	7.9µM	-
O=C(NCc1ccco1)c1ccc(C(=O)NCc2ccco2)s1	-	-	-	-	-	-
O=C1c2ccccc2C(Nc2ccc(S(=O)(=O)N3CCCCC3)cc2)N1c1ccccn1 (centres undefined)	-	-	-	-[10 µM]	-	5.01µM
COC(=O)c1cn(C(=O)c2ccc(Br)o2)c2ccccc12	-	-	-	-[10 µM]	-	31.6µM
O=C1c2ccccc2C(=O)c2c(Nc3cc4c5c(ccc6c7ccc8c9c(cc(Nc%10cccc%11c%10C(=O)c%10ccccc%10C%11=O)c(c3c56)c97)-c3ccccc3C8=O)C(=O)c3ccccc3-4)cccc21	.	-	.	-[10 µM]	.	-[13.5 µM]
CC(C)Cn1c(=O)c(C(=O)NCc2ccccn2)c(O)c2ccccc21	7.9µM	-	-	-[10 µM]	?	?
COc1ccc(NC(=O)CSc2nnc(-c3nonc3NC(C)=O)n2C)cc1Cl	.	.	.	.	-	.
Cc1cccc2nc(CSc3nnnn3-c3ccccc3)cn12	-	-	-	-	-	10µM
COc1ccccc1-c1nc(NCc2cnc(C)cn2)c2ccccc2n1	.	?	?	-	-	?
COc1ccc(C2(CNS(=O)(=O)c3ccccc3)CCOCC2)cc1	-	.	-	-	?	-
CCCCOC(=O)c1ccc(NC(=O)c2cc(-c3ccccc3)on2)cc1	.	.	.	.	-	.
CCOC(=O)c1sc2nc(-c3ccco3)c3c(c2c1N)CC(C)(C)OC3	-	?	?	-	-	?
CC(C)c1ccc(/C=N/NC(=O)c2nnn(-c3nonc3N)c2CSC2=NCCS2)cc1	-	-	-	.	?	20µM
Cc1ccc(S(=O)(=O)Nc2nc3ccc(S(C)(=O)=O)cc3s2)cc1	-	25.1µM	-	-[10 µM]	-	?
COC(=O)c1ccc(-n2nnnc2SC)cc1	?	12.6µM	-	-	-	28.2µM
COC(=O)C[C@@H]1O[C@H]1[C@H](C)[C@@H](OC)C(C)C	.	.	.	-[10 µM]	.	-[13.5 µM]
Cc1cc(NO)c(C(C)C)cc1N=O	3.2µM	-	-	-[10 µM]	?	-
CCCN1CCN(c2ncnc3c2nnn3Cc2ccccc2)CC1	-	25µM	-	-	-	10µM
COc1cccc(-c2csc(N3CCN(C(=S)Nc4ccc(Cl)cc4)CC3)n2)c1	?	-	-	-	-	0.089µM
O=C(NC(=S)Nc1ccccc1)c1csnn1	-	-	-	-	-	7.94µM
SMILES	HttQ103 aggreg	HPGD inh	JMJD2E inh	HTT cytoprotect	LMNA splice mod	ALDH1A1 block
CCc1c(C)nc2c(C)cccc2c1SCCC#N	-[9.22 µM]	.	-	-[10 µM]	.	7.9µM
O=C(O)c1ccc(NC(CSCc2ccc(F)cc2)C(=O)O)c([N+](=O)[O-])c1 (centres undefined)	-	-	-	-	-	22µM
COc1cccc(-n2nnnc2SCC(=O)NC2CCCC2)c1	-[9.22 µM]	-	-	-	-	-
O=C1S/C(=C\c2ccc(N3CCOCC3)o2)C(=O)N1c1ccccc1	16µM	.	?	-	.	0.89µM
CC1CN(C(=S)c2cccc([N+](=O)[O-])c2)CC(C)O1 (centres undefined)	?	.	-	-	.	7.94µM
COc1ccc(NC(=O)COC(=O)Cc2c[nH]c3ccccc23)cc1OC	-	.	-	-	-	-
COC(=O)/C=C1\S/C(=N/N=C/c2ccc(Cl)cc2)NC1=O	-[9.22 µM]	.	-	-[10 µM]	.	.
CCn1c2ccccc2c2cc(NC(=O)CSc3nnc(-c4cccc(C)c4)o3)ccc21	-[9.22 µM]	-	-	-	?	18µM
c1ccncc1	.	-	.	-	.	-
COc1ccc(Oc2ncc3ncc(=O)n(CCC#N)c3n2)cc1	.	-	.	-	.	-
CCOC(=O)c1noc2nc(C)n(CC(=O)Nc3ccc(Br)cc3C)c(=O)c12	.	.	.	.	-	.
COC(=O)c1sc2cccc(F)c2c1S(=O)(=O)NCc1ccccc1Cl	.	.	.	.	-	.
Cc1nn(CCc2n[nH]c(=S)n2C2CCCCC2)c(C)c1Br	-	25.1µM	-	-	-	20µM
COc1ccc(N/C=C(/C(C)=O)c2ccccc2)cc1	?	22.4µM	-	-[10 µM]	-	10µM
O=C(O)c1cccc(NC(=O)c2cccc(S(=O)(=O)Nc3cccc(C(=O)O)c3)c2)c1	.	.	.	.	-	.
Cc1ccc(N2CC(c3nc(-c4ccc(Cl)cc4)no3)CC2=O)cc1F (centres undefined)	.	.	.	.	-	.
Cc1ccc(N=CC2=C(O)CC(C)(C)CC2=O)nc1	-	-	-	-	-	?
Cc1cc(C)cc(NS(=O)(=O)c2ccc3c(c2)c(=O)n(C)c(=O)n3C)c1	8.9µM	-	-	-	?	-
CCn1cc(C(=O)Nc2ccccc2)c(=O)c2ccc(C)nc21	-[9.22 µM]	.	-	-[10 µM]	-	-
CCOCCCNC(=O)COC(=O)/C=C/c1ccc(S(=O)(=O)N2CCc3ccccc32)cc1	-[9.22 µM]	.	-	-	-	7.9µM
O=C1CN(C(=O)COC(=O)c2ccc(N3CCCCCC3)c([N+](=O)[O-])c2)c2ccccc2N1	?	.	-	-[10 µM]	-	7.9µM
Cc1ccc(S(=O)(=O)NC(=O)Nc2ccc(F)cc2)cc1	-	-	-	-[10 µM]	-	-
N#CC1=C(SCC(=O)NC23CC4CC(CC(C4)C2)C3)NC(=O)C(C#N)C12CCCCC2 (centres undefined)	3.55µM	-	-	-[10 µM]	?	1.12µM
C=CCN1c2ccccc2[C@]23C[C@@H](C(=O)OC)N(S(=O)(=O)c4ccc(C#N)cc4)C2=NC(C(=O)OC)=C(C(=O)OC)[C@H]13	.	-	-[11.4 µM]	-[10 µM]	?	-[13.5 µM]
O=C(Nc1ccccc1N1CCCCC1)c1cccs1	-	-	-	-[0.074 µM]	?	-
Cc1ccccc1C(=O)Nc1ccc(-c2nc3ccc(C(=O)c4ccccc4)cc3[nH]2)cc1	11µM	?	?	-	?	?
Cc1ccc(NC(=O)N2CCN(c3cc(-c4noc(C)n4)ccc3C)CC2)c(F)c1	.	.	.	.	-	.
O=C(CCCSc1nc(-c2ccco2)cc(C(F)(F)F)n1)Nc1ccc2c(c1)OCO2	-	20µM	-	-[10 µM]	?	15.8µM
NCCn1c(-c2ccccc2)cc(C(=O)O)c1-c1ccccc1F	-	-	?	.	-	?
CC1(C)C2CC[C@]1(C)[C@@H](O)C2	-	.	.	-	.	.

High-throughput results: PubChem, National Center for Advancing Translational Sciences (NCATS)
